# Data from the supplement of paper PMC12819154, “High-throughput peptide-centric local stability assay extends protein–ligand identification to membrane proteins, tissues and bacteria” (Nature Structural & Molecular Biology, 2025).
# Compound: Nc1ncnc2c1ncn2[C@@H]1O[C@H](COP(=O)(O)OP(=O)(O)OP(=O)(O)O)[C@@H](O)[C@H]1O [adenosine 5'-triphosphate]
# Experiment: log2 fold change of tryptic peptide abundance, ligand vs vehicle (limited proteolysis) (log2 ratio); higher = more trypsin-susceptible (destabilized)
# Details: ligand concentration: 5 mM; sample: E. coli desalted lysate; replicate design: treated before aliquoting
# Procedure: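 HT-PELSA: desalted E. coli K-12 BW25113 lysate (with 12 mM MgCl2) incubated with 5 mM ATP (pH 7) or water for 30 min at 25 C, then a 4 min trypsin pulse at 22 C. Peptides were quantified by DIA-MS (4 replicates). Value is the peptide log2 fold change (treated/control); negative = stabilized. Scale: negative = ligand-stabilized region.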
# 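Also: lysate desalted by size exclusion to strip endogenous ATP, peptide intensities built from DIA-NN precursor signals, and peptides missing any value discarded before comparison.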
# Chain of UniProt P39410 (P39410 whole entry): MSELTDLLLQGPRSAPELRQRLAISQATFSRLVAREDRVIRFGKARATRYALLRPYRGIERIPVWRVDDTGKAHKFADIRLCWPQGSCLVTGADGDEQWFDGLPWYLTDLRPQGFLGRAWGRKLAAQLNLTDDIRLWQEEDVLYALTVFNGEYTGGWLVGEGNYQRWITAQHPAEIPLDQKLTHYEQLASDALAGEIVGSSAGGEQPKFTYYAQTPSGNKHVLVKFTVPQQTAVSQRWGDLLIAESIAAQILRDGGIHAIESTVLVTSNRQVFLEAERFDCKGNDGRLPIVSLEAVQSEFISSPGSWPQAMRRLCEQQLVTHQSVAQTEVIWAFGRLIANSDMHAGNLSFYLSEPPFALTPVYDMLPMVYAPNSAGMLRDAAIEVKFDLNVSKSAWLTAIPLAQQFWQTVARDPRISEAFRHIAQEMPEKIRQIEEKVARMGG
# Chain of UniProt P77306 (P77306 whole entry): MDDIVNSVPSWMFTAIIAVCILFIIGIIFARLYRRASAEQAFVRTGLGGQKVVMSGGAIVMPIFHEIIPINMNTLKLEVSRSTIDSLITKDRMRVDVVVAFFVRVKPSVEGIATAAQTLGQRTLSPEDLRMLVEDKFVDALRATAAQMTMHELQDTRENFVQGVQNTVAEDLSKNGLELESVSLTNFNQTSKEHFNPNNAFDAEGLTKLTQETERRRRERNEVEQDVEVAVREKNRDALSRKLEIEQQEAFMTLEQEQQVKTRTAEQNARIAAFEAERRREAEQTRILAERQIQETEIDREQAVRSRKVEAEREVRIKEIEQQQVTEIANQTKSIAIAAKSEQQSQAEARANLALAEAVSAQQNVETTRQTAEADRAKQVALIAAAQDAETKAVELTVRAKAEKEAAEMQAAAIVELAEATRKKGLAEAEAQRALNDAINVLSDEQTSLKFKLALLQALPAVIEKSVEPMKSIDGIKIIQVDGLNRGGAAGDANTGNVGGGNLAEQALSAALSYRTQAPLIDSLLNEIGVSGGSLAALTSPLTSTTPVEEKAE
# Chain of UniProt P33030 (P33030 whole entry): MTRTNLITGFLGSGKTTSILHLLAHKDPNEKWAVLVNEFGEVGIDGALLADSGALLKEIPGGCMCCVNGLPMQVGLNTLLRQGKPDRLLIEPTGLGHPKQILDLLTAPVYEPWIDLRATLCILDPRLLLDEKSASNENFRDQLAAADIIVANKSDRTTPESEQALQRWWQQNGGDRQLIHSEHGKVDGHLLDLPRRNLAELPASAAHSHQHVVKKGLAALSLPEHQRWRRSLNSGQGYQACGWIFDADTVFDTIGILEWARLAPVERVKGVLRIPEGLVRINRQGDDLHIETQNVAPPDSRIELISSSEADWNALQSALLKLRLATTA
# Chain of UniProt P07395 (P07395 whole entry): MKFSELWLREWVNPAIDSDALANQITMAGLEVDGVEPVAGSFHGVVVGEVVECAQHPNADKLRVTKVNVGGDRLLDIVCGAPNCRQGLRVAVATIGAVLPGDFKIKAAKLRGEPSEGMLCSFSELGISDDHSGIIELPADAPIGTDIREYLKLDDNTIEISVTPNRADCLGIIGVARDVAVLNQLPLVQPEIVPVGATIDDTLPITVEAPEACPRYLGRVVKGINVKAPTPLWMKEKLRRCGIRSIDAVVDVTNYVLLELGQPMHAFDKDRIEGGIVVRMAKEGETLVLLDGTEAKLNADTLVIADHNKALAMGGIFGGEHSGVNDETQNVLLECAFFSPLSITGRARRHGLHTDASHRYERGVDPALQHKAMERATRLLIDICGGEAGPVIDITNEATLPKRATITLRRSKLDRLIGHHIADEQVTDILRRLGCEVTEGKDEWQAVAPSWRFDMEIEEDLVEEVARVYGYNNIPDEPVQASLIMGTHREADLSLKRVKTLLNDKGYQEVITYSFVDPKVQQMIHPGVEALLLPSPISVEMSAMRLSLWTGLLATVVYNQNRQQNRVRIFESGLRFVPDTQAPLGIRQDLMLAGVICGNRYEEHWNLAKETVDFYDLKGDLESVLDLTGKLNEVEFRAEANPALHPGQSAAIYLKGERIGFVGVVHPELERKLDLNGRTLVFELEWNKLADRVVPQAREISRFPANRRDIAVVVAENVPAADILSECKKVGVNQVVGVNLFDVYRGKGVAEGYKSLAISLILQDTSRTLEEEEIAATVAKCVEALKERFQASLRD
# Chain of UniProt P0A6H5 (P0A6H5 whole entry): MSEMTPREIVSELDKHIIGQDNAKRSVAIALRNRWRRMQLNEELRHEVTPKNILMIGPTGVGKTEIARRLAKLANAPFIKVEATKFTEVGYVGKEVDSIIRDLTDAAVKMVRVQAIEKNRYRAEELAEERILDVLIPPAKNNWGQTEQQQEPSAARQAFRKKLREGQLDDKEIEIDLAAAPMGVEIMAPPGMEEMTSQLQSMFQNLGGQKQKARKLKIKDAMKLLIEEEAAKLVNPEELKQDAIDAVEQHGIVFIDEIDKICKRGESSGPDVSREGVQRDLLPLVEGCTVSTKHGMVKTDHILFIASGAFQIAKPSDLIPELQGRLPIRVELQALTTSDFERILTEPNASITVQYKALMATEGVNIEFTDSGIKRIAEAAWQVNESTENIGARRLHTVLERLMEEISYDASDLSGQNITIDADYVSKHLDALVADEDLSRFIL
# Chain of UniProt P37766 (P37766 whole entry): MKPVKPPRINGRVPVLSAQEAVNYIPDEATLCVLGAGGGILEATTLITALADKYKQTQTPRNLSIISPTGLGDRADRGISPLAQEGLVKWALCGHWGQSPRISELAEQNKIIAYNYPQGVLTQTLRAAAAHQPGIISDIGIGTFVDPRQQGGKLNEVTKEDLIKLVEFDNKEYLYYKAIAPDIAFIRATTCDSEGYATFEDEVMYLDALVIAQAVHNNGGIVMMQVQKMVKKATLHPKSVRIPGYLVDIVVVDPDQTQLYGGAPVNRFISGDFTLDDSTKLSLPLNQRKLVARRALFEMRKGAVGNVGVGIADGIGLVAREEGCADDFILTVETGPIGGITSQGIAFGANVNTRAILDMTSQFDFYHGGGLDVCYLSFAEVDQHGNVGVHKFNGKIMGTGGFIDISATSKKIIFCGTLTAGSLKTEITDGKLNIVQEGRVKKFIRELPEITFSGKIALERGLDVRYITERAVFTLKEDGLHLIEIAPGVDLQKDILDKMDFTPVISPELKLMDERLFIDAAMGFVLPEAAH
# Chain of UniProt P36928 (P36928 whole entry): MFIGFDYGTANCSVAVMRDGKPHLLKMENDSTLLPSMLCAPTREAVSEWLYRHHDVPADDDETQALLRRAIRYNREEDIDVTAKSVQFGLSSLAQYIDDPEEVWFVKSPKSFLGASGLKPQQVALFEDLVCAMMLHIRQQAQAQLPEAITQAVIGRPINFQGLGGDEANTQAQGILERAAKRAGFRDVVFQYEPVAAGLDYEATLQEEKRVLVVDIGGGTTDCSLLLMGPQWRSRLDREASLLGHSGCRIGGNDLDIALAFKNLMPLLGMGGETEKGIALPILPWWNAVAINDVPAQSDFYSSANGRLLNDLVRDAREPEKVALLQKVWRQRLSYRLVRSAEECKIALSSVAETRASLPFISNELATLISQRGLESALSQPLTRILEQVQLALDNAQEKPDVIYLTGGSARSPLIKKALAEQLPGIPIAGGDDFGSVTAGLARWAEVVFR
# Chain of UniProt P05041 (P05041 whole entry): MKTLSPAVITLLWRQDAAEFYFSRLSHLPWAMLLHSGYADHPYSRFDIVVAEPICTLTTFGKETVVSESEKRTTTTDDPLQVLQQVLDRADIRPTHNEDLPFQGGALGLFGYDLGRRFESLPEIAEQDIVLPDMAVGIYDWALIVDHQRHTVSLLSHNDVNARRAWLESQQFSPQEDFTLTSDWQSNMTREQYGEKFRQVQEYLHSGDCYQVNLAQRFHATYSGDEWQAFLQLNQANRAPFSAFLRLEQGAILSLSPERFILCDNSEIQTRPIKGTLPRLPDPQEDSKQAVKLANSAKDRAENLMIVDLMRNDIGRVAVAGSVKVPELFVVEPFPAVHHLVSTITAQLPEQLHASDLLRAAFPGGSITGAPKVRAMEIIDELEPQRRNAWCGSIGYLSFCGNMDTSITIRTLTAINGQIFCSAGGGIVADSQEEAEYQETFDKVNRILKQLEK
# Chain of UniProt P11553 (P11553 whole entry): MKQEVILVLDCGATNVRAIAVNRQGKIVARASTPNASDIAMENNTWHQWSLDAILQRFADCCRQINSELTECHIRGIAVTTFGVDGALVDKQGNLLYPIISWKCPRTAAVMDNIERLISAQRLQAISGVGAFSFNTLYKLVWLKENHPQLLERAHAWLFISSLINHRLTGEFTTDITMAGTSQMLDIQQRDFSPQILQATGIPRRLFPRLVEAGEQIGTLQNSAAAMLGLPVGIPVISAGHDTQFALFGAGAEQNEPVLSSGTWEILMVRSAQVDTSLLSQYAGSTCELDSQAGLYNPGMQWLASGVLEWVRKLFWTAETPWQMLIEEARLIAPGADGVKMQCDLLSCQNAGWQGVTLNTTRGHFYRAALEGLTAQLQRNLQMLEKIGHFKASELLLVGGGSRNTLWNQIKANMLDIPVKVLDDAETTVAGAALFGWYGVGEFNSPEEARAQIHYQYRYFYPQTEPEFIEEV
# Chain of UniProt P21420 (P21420 whole entry): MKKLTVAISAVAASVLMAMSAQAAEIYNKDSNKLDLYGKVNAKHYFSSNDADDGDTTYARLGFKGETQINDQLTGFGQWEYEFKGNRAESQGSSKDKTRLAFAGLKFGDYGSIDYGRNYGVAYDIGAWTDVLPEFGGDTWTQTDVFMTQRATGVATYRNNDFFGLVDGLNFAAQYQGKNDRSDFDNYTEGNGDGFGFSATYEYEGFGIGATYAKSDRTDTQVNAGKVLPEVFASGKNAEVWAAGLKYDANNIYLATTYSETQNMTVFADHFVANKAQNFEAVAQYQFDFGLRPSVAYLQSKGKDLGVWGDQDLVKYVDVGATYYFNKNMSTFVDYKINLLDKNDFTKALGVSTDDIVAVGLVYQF
row,Target,log2 fold change
1,"UniProt P36566 (peptide sequence: TLSPDYPR, peptide start residue: 179)",-1.28
2,"UniProt P45577 (peptide sequence: VAGEMNLSKTQLR, peptide start residue: 46)",0.623
3,"UniProt P0CF91 (peptide sequence: SLLHLDALR, peptide start residue: 320)",0.694
4,"UniProt P76506 (peptide sequence: SDPLEGFNR, peptide start residue: 29)",0.294
5,"UniProt P07648 (peptide sequence: VKAHLTCLHTR, peptide start residue: 776)",1.26
6,"UniProt P07395 (peptide sequence: GKGVAEGYK, peptide start residue: 746)",-0.76
7,"UniProt P37902 (peptide sequence: ALFKEPNDKALN, peptide start residue: 291)",1.12
8,"UniProt P36928 (peptide sequence: EAVSEWLYR, peptide start residue: 44)",0.728
9,"UniProt P11553 (peptide sequence: AQIHYQYR, peptide start residue: 451)",0.93
10,"UniProt P39410 (peptide sequence: HIAQEMPEKIR, peptide start residue: 422)",-1.96
11,"UniProt P31665 (peptide sequence: QEVSQEFAQR, peptide start residue: 262)",-0.678
12,"UniProt P21420 (peptide sequence: HYFSSNDADDGDTTYAR, peptide start residue: 44)",-0.336
13,"UniProt P0A6H5 (peptide sequence: VQAIEKNR, peptide start residue: 113)",1.65
14,"UniProt P09373 (peptide sequence: ALIPFGGIK, peptide start residue: 109)",-0.384
15,"UniProt P08957 (peptide sequence: SRIGQEQLQFYR, peptide start residue: 61)",1.09
16,"UniProt P09980 (peptide sequence: AANILIANNPHVFEKR, peptide start residue: 286)",-3.41

row,Target,log2 fold change
1,"UniProt P0A9U6 (peptide sequence: VSPAISTLQK, peptide start residue: 45)",0.654
2,"UniProt P21507 (peptide sequence: DVLGSAPTGTGK, peptide start residue: 43)",-3.34
3,"UniProt P76085 (peptide sequence: QLGGDASGCSLR, peptide start residue: 198)",-1.23
4,"UniProt P25524 (peptide sequence: EYGVESLHK, peptide start residue: 192)",-0.706
5,"UniProt P33030 (peptide sequence: TTPESEQALQR, peptide start residue: 157)",-0.316
6,"UniProt P05041 (peptide sequence: APFSAFLR, peptide start residue: 239)",0.459
7,"UniProt P38051 (peptide sequence: QAQQLGEWLMADDKNQR, peptide start residue: 267)",-0.448
8,"UniProt P77306 (peptide sequence: TLSPEDLR, peptide start residue: 123)",0.57
9,"UniProt P64624 (peptide sequence: QIVLNLYEK, peptide start residue: 192)",0.361
10,"UniProt P37766 (peptide sequence: AIAPDIAFIR, peptide start residue: 178)",-0.633
11,"UniProt P04968 (peptide sequence: EALLAVTIPEEK, peptide start residue: 338)",0.397
12,"UniProt P76187 (peptide sequence: HFGVSNFTPAQFALLQSR, peptide start residue: 154)",-0.944
13,"UniProt P37747 (peptide sequence: DKDSLASK, peptide start residue: 216)",-0.827
14,"UniProt P71298 (peptide sequence: QNRPTVTAHAYR, peptide start residue: 218)",-1.54
15,"UniProt P76502 (peptide sequence: VLVSPFLR, peptide start residue: 48)",0.397
